In all, about 350,000 compounds went through this assay and about 31,000 (8.9%) were called active. Where a call stands in place of a potency, no number is given. Not shown: some 15% with an inconclusive outcome. Many of the other results were omitted from the sample, so actives are more common in it than they were. Unmarked numbers belong to inactive results. Calls follow the shape of the dose curve; as a rule, active = well fitted inhibition curve with a large enough effect; inconclusive = small, poorly fitted or top-dose-only effect; inactive = no such curve, though single readings can be large or run the other way.
Target: Histone-lysine N-methyltransferase EHMT2 (Homo sapiens) (UniProt Q96KQ7)
Assay: qHTS Assay for Inhibitors of Histone Lysine Methyltransferase G9a; also: nearly all actives have a fitted effect of over 75% in size
Conditions: G9a H3K9 monomethylation, AlphaScreen, 2 h; series mostly up to 59 µM
In short: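 Readings reflect AlphaScreen signal from monomethyl-H3K9 antibody detection. HMT at 20 nM; substrate b-H3K9 500 nM; cofactor SAM 20 uM; 2 h RT reaction; compounds tested as titrations in qHTS with 15 min preincubation.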
Potency is read from the fitted curve at half-maximal effect.

Sequence of Histone-lysine N-methyltransferase EHMT2 (Homo sapiens) (Q96KQ7 913-1193 limits assumed): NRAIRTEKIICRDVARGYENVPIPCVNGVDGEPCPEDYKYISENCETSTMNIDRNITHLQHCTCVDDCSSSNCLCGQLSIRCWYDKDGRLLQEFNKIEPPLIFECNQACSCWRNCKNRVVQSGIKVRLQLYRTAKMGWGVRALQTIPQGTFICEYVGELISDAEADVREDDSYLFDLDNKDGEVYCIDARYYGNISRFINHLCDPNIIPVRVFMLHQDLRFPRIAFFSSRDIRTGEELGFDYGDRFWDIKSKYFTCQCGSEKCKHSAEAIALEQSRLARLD

| Compound | Potency | activity, negative = inhibition |
| --- | --- | --- |
| COc1cc(/C=N/Nc2ccc(C)cc2)cc(Br)c1O | 3.98 µM (active) | – |
| CCOC(=O)c1ccc(NC(=O)CC2C(=O)N(c3cccc(OC)c3)C(=O)N2C2CCCCC2)cc1 (stereo not drawn) | inactive | – |
| CC(C)c1nc(SCC(=O)Nc2cccc(C(=O)O)c2)c2c3c(sc2n1)CCCC3 | inactive | – |
| CCN1C(=O)c2ccccc2Sc2ccc(NC(=O)Cc3ccc(OC)cc3)cc21 | inactive | – |
| CCOC(=O)C1CCCN(C(=O)Cn2ncc3c(C)n(Cc4ccc(F)cc4)c(C)c3c2=O)C1 (stereo not drawn) | inactive | – |
| NS(=O)(=O)c1cc(C(=O)OCC(=O)NNC(=O)c2ccccc2)ccc1Cl | inactive | – |
| CCOC(=O)N1CCN(C(=O)CSc2nc(=O)n3cccc(C)c3n2)CC1 | inactive | – |
| COc1ccc(S(=O)(=O)NCc2cccn2Cc2cccc(C)c2)cc1Cl | inactive | – |
| CC(C)Oc1ccc(/C=C(\NC(=O)/C=C/c2ccco2)C(=O)NCCc2nc3ccccc3[nH]2)cc1 | 39.8 µM (active) | – |
| Cc1ccc(CC2C(=O)N(c3ccc(F)cc3)C(=O)C2C)cc1 (stereo not drawn) | – | 2.4% [at 0.501 µM] |
| CC(=O)c1ccc(NC(=O)c2nc(-c3ccc(C)cc3)n3c2CCCCC3)cc1 | inactive | – |
| CCC(C)NC(=O)/C=C/c1ccc(S(=O)(=O)NCc2ccco2)cc1 (stereo not drawn) | inactive | – |
| CCn1c(SCC(=O)Nc2ccc(S(=O)(=O)Nc3onc(C)c3C)cc2)nnc1-c1ccccc1 | inactive | – |
| COc1ccccc1-n1cn[nH]c1=S | – | -42.9% [at 12.7 µM] |
| COc1ccc(N2C(=O)CC(N3CCC(C(N)=O)CC3)C2=O)cc1 (stereo not drawn) | 14.1 µM (active) | – |
| Cc1ccccc1CNC(=O)Cn1c(C)c2cnn(-c3ccccc3)c(=O)c2c1C | inactive | – |
| O=C(Cc1cccs1)Nc1nnc(SCc2ccc(F)cc2)s1 | inactive | – |
| Cc1nn(C(=O)c2c(F)cccc2F)c(C)c1S(=O)(=O)N1CCOCC1 | inactive | – |
| CCc1cccc(NC(=O)CCCN2C(=O)C(c3ccccc3)Oc3cccnc32)c1 (stereo not drawn) | – | 26% [at 0.0925 µM] |
| CCCCc1ccc(NC(=S)NCCCN2CCOCC2)cc1 | – | 31.4% [at 12.7 µM] |
| Cc1cc(C)c2sc(NC(=O)c3ccc(S(=O)(=O)N4CCCC4)cc3)nc2c1 | inactive | – |
| Cc1cc(-c2ccccc2)n2nc(-c3ccccc3)cc2n1 | inactive | – |
| CC(=O)Nc1ccc(S(=O)(=O)N2CCN(S(=O)(=O)c3cccs3)CC2)cc1 | inactive | – |
| Cn1nccc1C(=O)NC1CCCc2c1cnn2-c1ccc(F)cc1F (stereo not drawn) | 79.4 µM (active) | – |

| Compound | Potency | activity, negative = inhibition |
| --- | --- | --- |
| O=C(NNC(=O)c1ccc(Cl)cc1Cl)c1cccs1 | inactive | – |
| COc1cccc(CNC(=O)c2n[nH]c3ccccc23)c1 | – | 11.3% [at 102 µM] |
| CCCC(=O)N=c1sc2cccc(F)c2n1C | 44.7 µM (active) | – |
| O=C(CN1CCN(S(=O)(=O)c2ccc(F)cc2)CC1)NC1CC1 | inactive | – |
| O=C1c2ccccc2C(=O)N1c1cccc2ccccc12 | inactive | – |
| C#CCOCCOCCOCCNc1nc(N2CCN(C(=O)CCCCCCCCCCNC(=O)[C@H](CCCCN)n3cc(C)nn3)CC2)nc(N2CCN(C(=O)CCCCCCCCCCNC(=O)[C@H](CO)n3cc(CCCSC)nn3)CC2)n1 | – | -8.81% [at 2.33 µM] |
| CCN(C(=O)COC(=O)Cc1c(F)cccc1Cl)c1c(N)n(Cc2ccccc2)c(=O)[nH]c1=O | – | 1.45% [at 12.7 µM] |
| Cc1ccc(CC2(O)CCN(CCOc3ccc(O)cc3)CC2)cc1 | inactive | – |
| C=C(C)C1CC=C(C)/C(=N/NC(=O)CCCNc2cccc(C)c2)C1 (stereo not drawn) | inactive | – |
| CCc1ccc(Nc2nn3c(=O)c4cc5c(cc4nc3s2)OCO5)cc1 | inactive | – |
| COc1cc(Cl)c(C)cc1NC(=O)CCc1nc2cccnc2n1Cc1cccs1 | inactive | – |
| Brc1ccc(-c2csc(N/N=C/c3cccnc3)n2)cc1 | 14.1 µM (active) | – |
| CCOC(=O)c1cc(=O)c2ccc(OCc3ccccc3)cc2o1 | inactive | – |
| COc1cc(C2C(C(=O)c3ccc(C)o3)=C(O)C(=O)N2Cc2cccnc2)ccc1O (stereo not drawn) | inactive | – |
| Oc1ccccc1N1CCN(C(=S)NCc2ccccc2)CC1 | 31.6 µM (active) | – |
| CC1CCCN(c2cc3c(cc2F)c(=O)c(S(=O)(=O)c2cccc(Cl)c2)cn3Cc2ccccc2)C1 (stereo not drawn) | inactive | – |
| COc1cc2[nH]c(=S)n(Cc3ccc(F)cc3)c(=O)c2cc1OC | – | 9.96% [at 102 µM] |
| Cc1ccnc(NS(=O)(=O)c2ccc(NC(=O)c3oc4ccccc4c3C)cc2)n1 | 25.1 µM (active) | – |
| CC1CCN(C(=O)CCNC(=O)c2ccccc2)CC1 | inactive | – |
| CCn1c(=N)n(CC(=O)c2cccc(OC)c2)c2ccccc21 | 44.7 µM (active) | – |
| CCOC(=O)c1cccc(NC(=O)c2cc(CN3CCCC3)on2)c1 | inactive | – |
| CCC(C)(C)NC(=O)C(c1ccc(OC)cc1)N(C(=O)CCC(=O)Nc1cc(C)on1)c1ccc(OC)cc1OC (stereo not drawn) | inactive | – |
| Cn1c(=O)c2c(nc(Oc3ccc(C#N)cc3)n2Cc2ccc(Cl)cc2Cl)n(C)c1=O | inactive | – |
| CCOc1ccc2nc(NCCNS(=O)(=O)c3ccccc3)c(C#N)cc2c1 | 50.1 µM (active) | – |

| Compound | Potency | activity, negative = inhibition |
| --- | --- | --- |
| Cn1c(=O)c(=O)n(C)c2cc(NC(=O)c3ccccc3Br)ccc21 | inactive | – |
| CCc1ccc(NC(=O)Cn2nnc(C(=O)NCc3ccc(OC)cc3)c2N)cc1 | inactive | – |
| Clc1ccccc1-c1cc(COc2ccc3ccccc3c2)no1 | inactive | – |
| C/C=C/C=N/NC(=O)c1ccncc1 | – | 3.78% [at 12.7 µM] |
| COc1ccccc1NC(=S)N1CCN(C(c2ccccc2)c2ccccc2)CC1 | 28.2 µM (active) | – |
| CCn1ccnc1CNC(=O)CC1C(=O)NCCN1CCCc1ccccc1 (stereo not drawn) | – | 39.1% [at 102 µM] |
| Cc1ccc(OCCSc2nc(C)c(Cc3ccccc3)c(=O)[nH]2)cc1 | inactive | – |
| Cc1cc(Cl)c2oc(C(=O)N(C)C(C)c3ccccn3)c(C)c2c1 (stereo not drawn) | inactive | – |
| CCCOc1ccc(NC(=O)CC2C(=O)N(C)C(=S)N2Cc2ccc3c(c2)OCO3)cc1 (stereo not drawn) | inactive | – |
| CCc1ccccc1NC(=O)Cc1ccc(NC(=O)N2CCCCc3ccccc32)cc1 | inactive | – |
| CON(C)S(=O)(=O)c1ccc2c(c1)NC(=O)C1CCCN21 (stereo not drawn) | 25.1 µM (active) | – |
| CNC(=O)CSc1nnc(CCc2ccccc2)n1-c1ccccc1 | inactive | – |
| Cc1nn(-c2ccccc2)c2c1C(c1ccc(F)cc1)C(C#N)=C(N)O2 (stereo not drawn) | 50.1 µM (active) | – |
| O=C1Nc2cc(C(=O)N3CCN(c4ccc(F)cc4)CC3)ccc2NC1CSCc1cccc(F)c1 (stereo not drawn) | 10 µM (active) | – |
| Cc1ccc(-c2onc(C)c2C)cc1S(=O)(=O)Nc1ccccn1 | inactive | – |
| Cc1csc(NC(=O)C2CCN(S(=O)(=O)c3ccccc3)CC2)n1 | inactive | – |
| Cc1ccc(C(=O)N/C(=C/c2ccco2)C(=O)NCCc2c[nH]c3ccccc23)cc1C | inactive | – |
| CCOc1cc(/C=C2\C(=N)N3N=C(C)SC3=NC2=O)ccc1OCCOc1ccccc1 | inactive | – |
| CCOC(=O)N1CCN(CC(=O)Nc2cc(C)nn2-c2nc3ccccc3s2)CC1 | inactive | – |
| O=C(NCC(=O)N1CCCC(C(F)(F)F)C1)c1ccccc1F (stereo not drawn) | – | -3.38% [at 102 µM] |
| CCCc1nnc(NC(=O)CCC(=O)NC2CC2)s1 | inactive | – |
| Cc1ccc(C(C)C)cc1OCC(=O)Nc1ccccc1N1CCCC1 | 79.4 µM (active) | – |
| Cc1cccc(N2CCN(C(=O)CCSCc3ccccc3F)CC2)c1C | inactive | – |
| CCCN1CCN(CCCNC(=O)c2cnn(-c3ccc(C)cc3)c2-n2cccc2)CC1 | inactive | – |

| Compound | Potency | activity, negative = inhibition |
| --- | --- | --- |
| Cc1c(C(=O)NCc2ccccc2Br)oc2ccc3c(c12)C(=O)CC(C)(C)O3 | inactive | – |
| Cc1cccc(OCC(=O)N(Cc2ccc(C(C)C)cc2)Cc2ccco2)c1C | inactive | – |
| CN(C)/C=C1/C(=O)Nc2ccccc21 | – | -2.73% [at 12.7 µM] |
| COc1ccc(CN2CCCCC2C)cc1OC (stereo not drawn) | inactive | – |
| COc1ccc(/C=N/N=C2/C(=O)Nc3ccccc32)cc1O | inactive | – |
| O=C(COC(=O)Cc1ccc(F)cc1)Nc1cc(S(=O)(=O)N2CCOCC2)ccc1N1CCCC1 | inactive | – |
| O=C(Nc1cc(Cl)cc(Cl)c1)c1ccc2c(c1)N(Cc1cccc(Cl)c1)C(=O)c1ccccc1S2=O (stereo not drawn) | inactive | – |
| CCCC(=O)C1=C(N(C)c2ccccc2)CC(C)(C)C(C(=O)OC)C1=O (stereo not drawn) | inactive | – |
| COc1cc(C(=O)Nc2ncccc2C)ccc1OCC(=O)N1CCOCC1 | inactive | – |
| CN1CCN(CC#CCC2(O)c3ccccc3-c3ccccc32)CC1 | 35.5 µM (active) | – |
| Cc1ccc(CNC(=O)CCc2c(C)nn(-c3ccc(N4CCCC4)nn3)c2C)cc1 | inactive | – |
| CCN(CC)c1ccc(NC(=O)CCc2nnc3ccc(N4CCCCC4)nn23)c(C)c1 | 44.7 µM (active) | – |
| Cc1ccc(-c2nn(-c3ccccc3)cc2C(=O)NC2CCC(O)CC2)cc1 (stereo not drawn) | – | 9.53% [at 2.33 µM] |
| CCCOC(=O)CC1C(=O)NCCN1Cc1ccc(F)cc1 (stereo not drawn) | – | 10.2% [at 102 µM] |
| O=C(c1ccc2c(c1)N(Cc1ccccc1)C(=O)c1ccccc1S2(=O)=O)N1CCCC1 | inactive | – |
| CC1(C)N=C(SCc2ccccc2Cl)c2ccccc2N1 | inactive | – |
| O=C(C1COc2ccccc2O1)N(Cc1cccnc1)c1nc2c(F)cc(F)cc2s1 (stereo not drawn) | inactive | – |
| Cc1nnc(NC(=O)/C=C/c2ccco2)s1 | 31.6 µM (active) | – |
| COc1ccc(C2=NN(c3nc4ccccc4s3)C(=O)C2)cc1 | inactive | – |
| Cc1ccnc(N2CCCC(C(=O)NC3CC3)C2)n1 (stereo not drawn) | inactive | – |
| O=C(Nc1ccccc1-c1ccccc1)c1ccccc1[N+](=O)[O-] | inactive | – |

Reference: PubChem BioAssay AID504332 (National Center for Advancing Translational Sciences (NCATS), 2011)
